Test results: PubChem BioAssay (NCI)
About 79,000 compounds went through this panel and 15% of them were active in at least one assay; those are over-represented in the sample as a whole. Activity calls are given as the source filed them. Rule as the data show it: active = growth inhibition above about 70%; inactive = the rest.

What was measured:
[1] = NCI Yeast Anticancer Drug Screen. Data for the rad50 strain (AID 155);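 also: 0% = growth of vehicle-only cultures of the same strain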; conditions: S. cerevisiae rad50 strain growth inhibition, hits give high values
Outline: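 Genetically altered yeast (DNA repair pathway); compound treatment; growth inhibition vs vehicle ctrl.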

[2] = NCI Yeast Anticancer Drug Screen. Data for the mec2-1 strain (AID 157); conditions: S. cerevisiae mec2-1 strain, hits give high values
Outline: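 Using mec2-1 yeast: add compound, measure growth, express inhibition versus vehicle-treated cultures.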

[3] = NCI Yeast Anticancer Drug Screen. Data for the sgs1 mgt1 strain (AID 161);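 also: 0% = growth of cultures given vehicle only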; conditions: S. cerevisiae sgs1 mgt1 strain, hits give high values
Outline: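 Yeast cells carrying a defined DNA-repair defect were exposed to test compounds. Growth inhibition was measured relative to vehicle-treated controls.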

[4] = NCI Yeast Anticancer Drug Screen. Data for the cln2 rad14 strain (AID 165);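 also: 0% = growth equal to vehicle treated cultures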; conditions: S. cerevisiae cln2 rad14 strain, hits give high values
Outline: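 Yeast strain cln2 rad14, bearing defects in cell cycle control and DNA repair, serves as the test system; values reflect growth inhibition compared with vehicle.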

[5] = NCI Yeast Anticancer Drug Screen. Data for the bub3 strain (AID 167); conditions: S. cerevisiae bub3 mutant strain, hits give high values
Outline: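 Yeast carrying a defined mutation is treated with each compound, and growth is compared with that of vehicle-exposed cells to give inhibition.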

[6] = NCI Yeast Anticancer Drug Screen. Data for the mlh1 rad18 strain (AID 175); conditions: S. cerevisiae mlh1 rad18 strain growth inhibition, hits give high values
Outline: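 Steps: expose repair-defective yeast to compound; measure growth; express inhibition against vehicle-treated controls.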

[7] = at 5.0 µM (retest, dose inferred, filed as 0.5)
[8] = at 50.0 µM (retest, dose inferred, filed as 5.0)

Measured: growth inhibition

Oc1ccc(C(c2ccccc2)(c2ccccc2)c2ccccc2)cc1O
inactive: [1]; [7] -8% | [2]; [7] -2% | [3]; [7] -4% | [4]; [7] 0% | [5]; [7] -4% | [6]; [7] 0%
active: [1]; [8] 99% | [1]; at 50.0 µM 98.2% | [2]; [8] 100% | [2]; at 50.0 µM 98.7% | [3]; [8] 99% | [3]; at 50.0 µM 98.3% | [4]; [8] 97% | [4]; at 50.0 µM 97.4% | [5]; [8] 99% | [5]; at 50.0 µM 98% | [6]; [8] 99% | [6]; at 50.0 µM 98%

COC(=O)[C@@H]1c2cc3c(c(O)c2[C@@H](OC)C[C@@]1(C)O)C(=O)c1c(O)cc2c(c1C3=O)OC1O[C@@]2(C)[C@H](O)[C@@H](N(C)C)[C@@H]1O
inactive: [1]; [7] 15% | [1]; at 50.0 µM 64.2% | [2]; [7] 10% | [3]; [7] 9% | [4]; [7] 4% | [5]; [7] 5% | [6]; [7] 12%
active: [1]; [8] 98% | [2]; [8] 95% | [2]; at 50.0 µM 94% | [3]; [8] 98% | [3]; at 50.0 µM 94% | [4]; [8] 97% | [4]; at 50.0 µM 87.5% | [5]; [8] 97% | [5]; at 50.0 µM 92.8% | [6]; [8] 97% | [6]; at 50.0 µM 92.4%

CCCC#CC(O)(C(=O)OC1CCN(C)CC1)C1CCCCC1 (stereo not given)
inactive: [1]; [7] 34% | [1]; [8] 55% | [1]; at 50.0 µM 63.5% | [2]; [7] 36% | [2]; [8] 53% | [2]; at 50.0 µM 45.1% | [3]; [7] 12% | [3]; [8] 69% | [3]; at 50.0 µM 65.9% | [4]; [7] 41% | [4]; [8] 55% | [4]; at 50.0 µM 53.5% | [5]; [7] 23% | [5]; [8] 56% | [5]; at 50.0 µM 58% | [6]; [7] 46% | [6]; at 50.0 µM 53.5%
active: [6]; [8] 79%

CC1(C)CC(=O)C(C=NC(=S)c2ccccc2)=C(O)C1
inactive: [1]; [7] 21% | [1]; [8] 27% | [1]; at 50.0 µM -43.3% | [2]; [7] 4% | [2]; [8] 13% | [2]; at 50.0 µM -54% | [3]; [7] 6% | [3]; [8] 9% | [3]; at 50.0 µM -37.1% | [4]; [7] 11% | [4]; [8] 14% | [4]; at 50.0 µM -0.6% | [5]; [7] 20% | [5]; [8] 32% | [5]; at 50.0 µM -13.4% | [6]; [7] 14% | [6]; [8] 27% | [6]; at 50.0 µM 22.1%

O/N=C\c1ccc(-c2ccccc2)cc1
active: [1]; [8] 87% | [1]; at 50.0 µM 74% | [3]; [8] 88% | [3]; at 50.0 µM 87% | [5]; [8] 83% | [5]; at 50.0 µM 77.7% | [6]; [8] 91%
inactive: [1]; [7] -17% | [2]; [7] -13% | [2]; [8] 64% | [2]; at 50.0 µM 47.6% | [3]; [7] -8% | [4]; [7] 17% | [4]; [8] 67% | [4]; at 50.0 µM 51.1% | [5]; [7] 2% | [6]; [7] 6% | [6]; at 50.0 µM 49.6%

CCCCC(CC)COP(=O)(OCC(CC)CCCC)OCC(CC)CCCC (stereo not given)
inactive: [1]; [7] 0% | [1]; [8] 7% | [1]; at 50.0 µM 15.8% | [2]; [7] 13% | [2]; [8] -7% | [2]; at 50.0 µM 10.6% | [3]; [7] 9% | [3]; [8] 18% | [3]; at 50.0 µM -2.85% | [4]; [7] 0% | [4]; [8] -3% | [4]; at 50.0 µM 0.85% | [5]; [7] -5% | [5]; [8] -11% | [5]; at 50.0 µM -6.75% | [6]; [7] -4% | [6]; [8] -12% | [6]; at 50.0 µM 29.1%

CC(NCCO)c1ccc2ccccc2c1 (stereo not given)
inactive: [1]; [7] 0% | [1]; [8] 8% | [1]; at 50.0 µM 2.15% | [2]; [7] 3% | [2]; [8] -4% | [2]; at 50.0 µM -13.2% | [3]; [7] -10% | [3]; [8] -6% | [3]; at 50.0 µM 2.3% | [4]; [7] 3% | [4]; [8] -3% | [4]; at 50.0 µM 30.7% | [5]; [7] 3% | [5]; [8] -1% | [5]; at 50.0 µM -14.9% | [6]; [7] -1% | [6]; [8] 8% | [6]; at 50.0 µM -3.8%

O=C1C=CC(=O)c2c(O)c(N3CCN(CCOCCO)CC3)c(Br)c(O)c21
active: [1]; [8] 96% | [1]; at 50.0 µM 88.3% | [2]; [8] 98% | [2]; at 50.0 µM 88.6% | [3]; [8] 97% | [3]; at 50.0 µM 89.7% | [4]; [8] 96% | [4]; at 50.0 µM 86.4% | [5]; [8] 96% | [5]; at 50.0 µM 85.9% | [6]; [8] 98% | [6]; at 50.0 µM 86.5%
inactive: [1]; [7] 15% | [2]; [7] 13% | [3]; [7] 18% | [4]; [7] 17% | [5]; [7] 25% | [6]; [7] 16%

CCOC(=O)c1[nH]c(Br)c(-c2ccc(OC)c(OC)c2)c1Br
inactive: [1]; [7] 1% | [2]; [7] -8% | [2]; at 50.0 µM 63.5% | [3]; [7] 1% | [4]; [7] 26% | [5]; [7] -2% | [6]; [7] 8%
active: [1]; [8] 98% | [1]; at 50.0 µM 92.1% | [2]; [8] 97% | [3]; [8] 98% | [3]; at 50.0 µM 97.2% | [4]; [8] 99% | [4]; at 50.0 µM 88.8% | [5]; [8] 99% | [5]; at 50.0 µM 88% | [6]; [8] 97% | [6]; at 50.0 µM 94.2%

C[N+]1(C)C/C(=C\C=C\c2ccccc2)C(=O)/C(=C/C=C/c2ccccc2)C1
active: [1]; at 50.0 µM 93.2% | [2]; at 50.0 µM 92.1% | [3]; at 50.0 µM 92.6% | [4]; at 50.0 µM 91.5% | [5]; at 50.0 µM 93.9% | [6]; at 50.0 µM 92.5%
inactive: [1]; [7] 17% | [1]; [8] 17% | [2]; [7] 9% | [2]; [8] 9% | [3]; [7] 17% | [3]; [8] 17% | [4]; [7] 0% | [4]; [8] 0% | [5]; [7] -2% | [5]; [8] -2% | [6]; [7] 9% | [6]; [8] 9%
